# Results published in ChEMBL document CHEMBL3988442, “University of Dundee, Small-Polar-MMV Screening Library” (2021).
# The whole screen tested about 48,000 compounds, of which about 13,000 (27%) showed an effect of 50% or more. The list shows a part of the results.
# Test system: Wolbachia pipientis
# Assay: Anti-Wolbachia Cell-Based Screen
# Type: functional
# Parameters: scale not given: in the data most compounds retested in dose-response had high values
# Details: 5 µM
row,SMILES,Percent Effect
1,CC(NC(=O)CN(C)C(C)C)c1ccc(Oc2cccnc2)c(F)c1 (stereo unspecified),102.4%
2,COc1ccc(-n2nc(C(C)C)nc2COC(C)C)cc1,-17.3%
3,CCN1CCOCC12CCN(C(=O)c1ccsc1)CC2.O=C(O)C(F)(F)F,-8.879%
4,Cc1nc(CNCC(O)COc2ccc3c(c2)OCO3)cs1 (stereo unspecified),-10.52%
5,Cc1cc(C(=O)N2CCCC(c3noc(C)n3)C2)[nH]n1 (stereo unspecified),-10.2%
6,CSc1ccccc1NC(=O)CCC(=O)N(C)C1CCN(C)CC1,6.723%
7,COc1ccccc1C(C)CC(=O)N1CCN(S(N)(=O)=O)CC1 (stereo unspecified),6.973%
8,COc1cc(CNC2CCCN(c3ncccn3)C2)cc2c1OCO2 (stereo unspecified),-8.887%
9,c1ccc(C[C@H]2[C@H](N3CCOCC3)CCN2Cc2cccnc2)cc1,-10.76%
10,CCC(=O)N1CCCC(c2nc(-c3cccnn3)no2)C1 (stereo unspecified),-10.18%
11,Cc1n[nH]cc1CNCC1(c2ccccc2Cl)CCOCC1,10.52%
12,CN(C)c1ncnc2c1CCN(C(=O)c1sccc1S(N)(=O)=O)C2,-19.94%
13,O=C(O)[C@@H]1CN(C(=O)c2cc(C3CC3)n[nH]2)C[C@H]1c1cccc(F)c1,-7.697%
14,CSCC[C@H](N)C(=O)NCc1cc2n(n1)CCCN(C1CCCCC1)C2,-4.094%
15,CSc1cccc(CN(C)C(=O)CN2CCN(c3ncccn3)CC2)c1,-6.038%
16,O=C(N1CCOCC1)N1CCCC1c1nc(-c2ccccn2)no1 (stereo unspecified),12.43%
17,CNCc1ccc([C@@H]2CN(C(C)=O)C[C@H]2C(=O)N(C)C)cc1.Cl,99.26%
18,CC(C)c1cc(C2CCCN2Cc2nc(-c3ccco3)no2)no1 (stereo unspecified),-36.51%
19,Cc1cc(N2CCC(C(=O)NC3CC3)CC2)nc(-c2ccncc2)n1,96.2%
20,CC(NC(=O)N(C)CCCOc1ccc(F)cc1)c1nncn1C (stereo unspecified),8.721%
21,FC(F)(F)c1cc(C2CCCN(c3ncccn3)C2)n2ccnc2n1 (stereo unspecified),126.4%
22,CCC(O)CN(CC(=O)NC(=O)NC1CC1)c1ccccc1 (stereo unspecified),-6.258%

row,SMILES,Percent Effect
1,CC(C)c1nc(C2CCCN(C(=O)CCn3ccnc3)C2)no1 (stereo unspecified),-0.5429%
2,COc1cccc(CNc2nnc(C(C)(C)C)o2)c1OC,92.71%
3,Cc1cccnc1CN1CCCCC1c1ccn2ccnc2n1 (stereo unspecified),107.3%
4,Cc1ccc(F)cc1S(=O)(=O)NCc1cccc(C(=O)N2CCCC2)c1,74.77%
5,CC(C)c1nccn1C1CCCN(C(=O)c2ccnc(N(C)C)c2)C1 (stereo unspecified),-0.8202%
6,Cc1nn(CCO)cc1CN1CCC(C(C)N2CCCC2)CC1 (stereo unspecified),9.031%
7,O=C(NCCOc1ncc(Cl)cc1Cl)c1cccnc1,0.5232%
8,Cn1nnc2c(sc3nc(N4CCOCC4)c4c(c32)CCC4)c1=O,117%
9,O=C(CN1CSCC1=O)NCC1CCN(c2ccccc2)C1 (stereo unspecified),-5.821%
10,CC(C)(C)C(=O)N1C[C@H](c2ccsc2)[C@H]2CN(Cc3cccs3)CC[C@H]21.Cl,6.375%
11,Cc1cccc(C(C(=O)N2CC(c3ccncc3)C2)N(C)C)c1 (stereo unspecified),-5.316%
12,C[C@@H]1CN(C(=O)c2cc(COc3ccc4c(c3)OCO4)[nH]n2)C[C@H](C)O1,-15.32%
13,CN1CCN(C(=O)C2SCCc3sccc32)CC1 (stereo unspecified),-4.064%
14,COc1ccc(Br)c(C(=O)NCC2CCN(C(=O)c3ccoc3)CC2)c1,-6.269%
15,Cn1ccc(C(=O)N2C[C@@H]3CN(CC4CC4)CCO[C@@H]3C2)n1.O=C(O)C(F)(F)F,-13.66%
16,CNC(=O)COC1COC2(CCN(c3ccc(C#N)cc3)CC2)C1.O=C(O)C(F)(F)F (stereo unspecified),4.884%
17,O=C(c1cncc(N2CCC3(CC2)NCCNC3=O)n1)N1CCCCC1,-23.93%
18,CCc1ncnc2c1CCN(S(=O)(=O)CC)CC2,104.4%
19,CN(C)CC(=O)N1Cc2nnn(C)c2C(COCc2ccccn2)C1.O=C(O)C(F)(F)F.O=C(O)C(F)(F)F (stereo unspecified),6.818%
20,O=C(Nc1cccn(CC(F)(F)F)c1=O)c1ccncc1F,-0.2014%
21,O=C(N[C@@H]1CCN(c2nc3ccccc3o2)C[C@H]1O)c1cnccn1,6.046%
22,Cc1cnn(C2CCCN(C(=O)CCCc3ccccn3)C2)c1 (stereo unspecified),102.3%

row,SMILES,Percent Effect
1,Cc1ccc(C(=O)N2CCCCC2c2[nH]ncc2S(C)(=O)=O)cn1 (stereo unspecified),107.9%
2,N#CC(NC(=O)CCCOc1cccnc1)c1ccc(F)cc1F (stereo unspecified),86.86%
3,Cn1nccc1CNC(=O)CCn1nc(C(F)(F)F)cc1C1CC1,108.8%
4,Cc1nccn1-c1cccc(C2CCCN2S(=O)(=O)N(C)C)n1 (stereo unspecified),5.145%
5,CN(C)CCn1nc(C2CCN(Cc3ccccc3)C2)c2cccnc21 (stereo unspecified),91.7%
6,O=C(CCC1CCCO1)N1CCc2nc(-c3cnccn3)nc(O)c2C1 (stereo unspecified),116.1%
7,CC(C)=CCN1CCC(c2nccn2Cc2cscn2)CC1,3.314%
8,Cc1nccn1-c1ncccc1CNC(=O)c1ccc(O)nc1,-1.557%
9,COC(=O)c1ccc(S(=O)(=O)NCC(O)c2sccc2C)cc1 (stereo unspecified),1.544%
10,O=C(Nc1ccccc1)N1CCC(N2Cc3ncccc3C2=O)CC1,-2.29%
11,CNc1cccc(C2CCCN(C(C)=O)C2)n1 (stereo unspecified),2.608%
12,CC(C)C(C)NC(=O)CN1CCSCC1 (stereo unspecified),15.54%
13,Cc1ncsc1C(=O)N[C@@H](Cc1ccccc1)C(N)=O,5.528%
14,COCCc1ncc(-c2c(C#N)c(N)nc3c2CCc2[nH]ccc2-3)cn1,-13.87%
15,COCCn1/c(=N\C(=O)CN(C)S(C)(=O)=O)sc2cc(C)ccc21,-2.711%
16,CCn1c(N)nc2cc(C(=O)N3CCCN(C)CC3)cnc21,-5.515%
17,Cc1cccn2c(=O)cc(CN3CCCC3Cn3cncn3)nc12 (stereo unspecified),14.6%
18,CC(NCc1cccn1C)c1noc(-c2ccc(Cl)cc2)n1 (stereo unspecified),-2.056%
19,Cc1nc(C)c(Cc2nc(C3CC3)n[nH]2)c(=O)[nH]1,-38.01%
20,CCn1cc(S(=O)(=O)N2CCCSc3ccccc32)cn1,-3.262%
21,CCc1ncc(CNC2CC(=O)N(CCc3cccc(Cl)c3)C2)cn1 (stereo unspecified),-5.676%
22,CCc1ncc(C(=O)NCCNc2ncnc3sccc23)s1,-14.73%

row,SMILES,Percent Effect
1,CC(C)N1[C@@H](C(=O)NCC2CC2)C[C@@H]2CN(Cc3ccco3)C[C@@H]21,96.03%
2,Cn1cc(C(=O)N2CC[C@@H]3[C@@H]2CCN3Cc2cccc(C#N)c2)cn1.O=C(O)C(F)(F)F,-1.669%
3,Cn1cc(C(=O)CC2CCCN2C(=O)c2ccc(Cl)cn2)cn1 (stereo unspecified),-8.745%
4,O=C(c1ccc(-n2cccn2)nc1)N1CCC(c2ccc(O)cc2)CC1,-5.1%
5,Cc1cnn(CCC(=O)N2CCN(c3ncccc3Cl)CC2)c1,8.116%
6,CC(C)c1ccc(N2CCc3onc(-c4ccc(F)c(F)c4)c3C2)nn1,26%
7,O=C(c1ccnc(-n2ccnc2)c1)N1CCCC(n2ccnc2)C1 (stereo unspecified),100.2%
8,CN(c1ccc2ccccc2c1)S(=O)(=O)c1cc(C(=O)O)cs1,28.59%
9,Cc1cccc2[nH]c(C3CCCN(Cc4ccc(CO)o4)C3)nc12 (stereo unspecified),-5.911%
10,CN(C)C(=O)CN1C(=O)[C@H]2CC[C@@H]1CN(Cc1ccccc1C#N)C2,-21.45%
11,CCCC1c2cccn2CCN1C(=O)c1cc(CC)no1 (stereo unspecified),123.5%
12,COc1ccnc(N2CCN(Cc3ncc(-c4ccccc4)o3)CC2)n1,-5.442%
13,COCCN(C)C(=O)Cn1cccc(OC)c1=O,-3.023%
14,CC(C)C(=O)N1CCc2onc(C(=O)NCCN(C)C)c2C1.O=C(O)C(F)(F)F,7.945%
15,COCc1noc(-c2ccc(N3CCCCC3COC)nc2)n1 (stereo unspecified),2.136%
16,CCN(C(=O)c1ccc2nnc(C3CCN(C)C3)n2c1)C(C)C.O=C(O)C(F)(F)F (stereo unspecified),-13.6%
17,Cc1cc(S(C)(=O)=O)c(C)c(S(=O)(=O)NC2CCCC2)c1,3.251%
18,CCn1cnnc1C1CCN(C(=O)c2ccc(Cl)s2)CC1,1.567%
19,O=C(C1CCCC1)N1CCOc2cccc(F)c21,1.761%
20,OCCN1CCC(Cc2nccs2)CC1,98.4%
21,CN(C)CC1CN(Cc2coc(-c3cccs3)n2)CCO1 (stereo unspecified),-7.744%
22,Cc1noc([C@@H]2C[C@H](NC(=O)NC(C)C)CN2C)n1,-7.021%

row,SMILES,Percent Effect
1,COC(=O)c1sccc1NC(=O)C1CCCN1C(=O)c1ccco1 (stereo unspecified),-17.58%
2,Cc1nc(N(C)C)nc(-c2cccc(-c3ccn(CCCO)n3)c2)c1C,91.5%
3,Cc1nc(C)c(CN(C)C2CCN(C(=O)OC(C)(C)C)CC2)s1,-6.792%
4,CNc1nc2c(s1)C(=O)CN(C(=O)[C@@H](N)Cc1cccc(OC)c1)C2,113.9%
5,Cc1c(F)cccc1CN1CCn2nc(CNC(=O)N(C)C)cc2C1,9.061%
6,CN(C)Cc1nnc(C2CCCN(c3cc(C(F)(F)F)ccn3)C2)n1C (stereo unspecified),-6.748%
7,O=C(O)C(F)(F)F.O=C1NC(c2ccccc2)=N[C@@]12CC[C@@H]1CN(CC3CC3)C[C@@H]12,1.711%
8,CC(C)NC(=O)CC(C)NCc1cc(Cl)ccc1F (stereo unspecified),1.096%
9,CN1CC2(CCN(C(=O)c3ccc(=O)n(C)c3)CC2)CC1=O,119.6%
10,N#Cc1ccc(CN2CCN(C(=O)C3CCC3)[C@@H]3CS(=O)(=O)C[C@@H]32)cc1,-4.315%
11,COc1cc(N2CCC(c3nccn3Cc3cccnc3)CC2)ncn1,2.829%
12,Cc1ccccc1C(=O)N1CC[C@@H](N2CCC(O)CC2)[C@H](O)C1,2.362%
13,Cc1nc(N2CCOCC2)nc2c1CN(C(=O)C(C)C)CC2,99.02%
14,CCCOCCN1CCc2[nH]c(-c3ccccc3)nc2C1,-7.69%
15,CC(C)OC(=O)N1C[C@H]2CC[C@@H]1CN(C(=O)c1ccccc1)C2,-6.398%
16,CCCOC1CCCN(c2ccnc(C(=O)NCc3ccco3)c2)C1 (stereo unspecified),6.201%
17,Cc1cc(NCCSc2nccn2C)n2nc(C)c(C)c2n1,108.3%
18,O=C(Nc1cc(-c2cccnc2)no1)C1CCC1,9.123%
